Experimental data from PubChem BioAssay (Tox21).
Results filed as inconclusive are left out. Active and inactive are the calls of the source. Unless noted, calls come from the whole dose curve; as a rule, active = well fitted curve in the direction sought with a large enough effect in the repeat runs; inconclusive = weak or mixed curves; inactive = no such curve, though single readings can be large; an effect the other way counts as inactive or inconclusive.

Experiments:
[1] = biological target: Thyrotropin receptor (Homo sapiens) (UniProt P16473); experiment: qHTS assay to identify small molecule antagonists of the thyroid stimulating hormone receptor (TSHR) signaling pathway (AID 1259385; calls by dose curve; note: nearly all actives have a fitted effect of over 20% in size)
Summary of the method: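 TSHR-HEK293 cells were plated and held 18 h at 37C/5% CO2, then given compound plus Ro20-1724 and stimulated with TSH at 1.5 ng/mL final. After 30 min at room temperature, cAMP was detected with cAMP-d2/anti-cAMP-cryptate (1 h) by fluorescence.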

[2] = qHTS assay to identify small molecule agonists of the estrogen receptor alpha (ER-alpha) signaling pathway in the presence of an antagonist - cell viability counter screen (AID 1259386);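 note: series mostly up to about 92 µM; cells exposed to compounds for 22 h at 37 °C before the viability read; nearly all actives have a fitted effect of over 30% in size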
Summary of the method: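 Read-out: CellTiter-Fluor fluorescence after 1hr reagent incubation, measured in the same wells as the luciferase readout. VM7Luc4E2 cells were exposed to 15 compound concentrations with 10.0nM ICI-182,780 for 22hr at 37C.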

[3] = biological target: Progesterone receptor (Homo sapiens) (UniProt P06401); experiment: qHTS assay to identify small molecule agonists of the progesterone receptor (PR) signaling pathway (AID 1346784; calls by dose curve; note: nearly all actives have a fitted effect of over 30% in size)
Summary of the method: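 The screen uses PR-UAS-bla HEK 293T cells in charcoal-stripped serum (2%). Compounds are applied for 16 hr at 37C after a 6 hr pre-incubation, and reporter activity is detected with a FRET beta-lactamase substrate after 2 hr at room temperature.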

[4] = biological target: Progesterone receptor (Homo sapiens) (UniProt P06401); experiment: qHTS assay to identify small molecule antagonists of the progesterone receptor (PR) signaling pathway (AID 1346795; active = well fitted inhibition curve with a large enough effect in the signal ratio in the repeat runs, not every such curve was filed as active; the % refers to the signal ratio)
Summary of the method: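 After 6 hr plating at 37C in 2% stripped-serum medium, PR-UAS-bla HEK293T cells got compounds, then 1 nM R5020. Sixteen hours later, LiveBLAzer substrate was applied for 2 hr at room temperature and fluorescence was recorded.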

[5] = qHTS assay to identify small molecule agonists of the progesterone receptor (PR) signaling pathway - cell viability counter screen (AID 1346799; calls by dose curve; note: nearly all actives have a fitted effect of over 45% in size)
Summary of the method: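 Viability was scored by ATP luminescence (CellTiter-Glo, 30 min, room temperature) in the same wells used for the reporter readout, after 16 hr compound exposure of PR-UAS-bla HEK293T cells.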

[6] = qHTS assay to identify small molecule agonists of the TGF-beta/Smad signaling pathway - cell viability counter screen (AID 1346829); note: top concentration of the series differs between compounds; nearly all actives have a fitted effect of over 45% in size
Summary of the method: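 Compound-treated SBE-bla HEK 293T cells (5 hr, 37 C) were assessed for viability with CellTiter-Glo in parallel with the reporter read.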

[7] = qHTS assay to identify small molecule agonists of the TGF-beta/Smad signaling pathway (AID 1346859; active = well fitted activation curve with a large enough effect in the signal ratio in the repeat runs, not every such curve was filed as active; the % refers to the signal ratio; note: series mostly up to about 77 µM)
Summary of the method: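 Dual-wavelength fluorescence (460/530 nm emission) quantified beta-lactamase expression under the Smad binding element in HEK 293T cells following 5 hr compound treatment at 37 C.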

[8] = Human pregnane X receptor (PXR) small molecule agonists, qHTS cell viability counter screen (AID 1346977); note: nearly all actives have a fitted effect of over 50% in size; note: potency is the fitted concentration of half-maximal effect
Summary of the method: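 HepG2 cells stably carrying the PXR-Luc reporter are cultured with 5% charcoal-stripped FBS and treated with compounds for 24hr. CellTiter-Fluor is added at 23hr and fluorescence is read after 1hr.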

[9] = Caspase-3/7 induction in HepG2 cells by small molecules, qHTS assay (AID 1346978); note: nearly all actives have a fitted effect of over 15% in size
Summary of the method: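 Wild-type HepG2 cells (2,000/well) were settled 5 h at 37 C, 5% CO2, then exposed to compounds in DMSO for 17 h. Caspase-3/7 activity was read by luminescence 30 min after adding Caspase-Glo 3/7 reagent at room temperature.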

[10] = Caspase-3/7 induction in CHO-K1 cells by small molecules, qHTS cell viability counter screen (AID 1346979); note: nearly all actives have a fitted effect of over 35% in size; note: potency is the fitted concentration of half-maximal effect
Summary of the method: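 Seeding: 1,500 CHO-K1 cells/well. Rest: 5hr, 37C. Treatment: compounds in DMSO, 16hr. Read: CellTiter-Fluor, 1hr, fluorescence.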

[11] = Caspase-3/7 induction in CHO-K1 cells by small molecules, qHTS assay (AID 1346980); note: nearly all actives have a fitted effect of over 15% in size
Summary of the method: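 Wild-type cells were seeded at 1,500 per well and settled 5 hr at 37 C, 5% CO2, then exposed to DMSO-dissolved compounds for 17 hr. Caspase-Glo 3/7 reagent was added, and luminescence was read after 30min at room temperature.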

[12] = Caspase-3/7 induction in HepG2 cells by small molecules, qHTS cell viability counter screen (AID 1346981); note: nearly all actives have a fitted effect of over 30% in size; note: potency is the fitted concentration of half-maximal effect; for activity change, negative = cytotoxicity: series mostly up to about 92 µM
Summary of the method: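 Fluorescence read-out of live-cell protease activity (CellTiter-Fluor) after 1 hr with reagent. This was measured in the same wells as the caspase-3/7 luminescence, on HepG2 cells exposed to DMSO-dissolved compounds for 16 hr at 37 C.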

[13] = biological target: Nuclear receptor subfamily 1 group I member 2 (Homo sapiens) (UniProt O75469); experiment: Human pregnane X receptor (PXR) small molecule agonists, qHTS assay (AID 1346982); note: nearly all actives have a fitted effect of over 35% in size; note: potency is the fitted concentration of half-maximal effect
Summary of the method: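 HepG2 PXR-Luc reporter line, 5% charcoal-stripped FBS; 5 hr pre-incubation, compound (DMSO) 24 hr at 37 C/5% CO2; ONE-Glo 30 min RT; luminescence read-out.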

[14] = qHTS assay to identify small molecule antagonists of the progesterone receptor (PR) signaling pathway - cell viability counter screen (AID 1346798); note: series mostly up to about 92 µM; nearly all actives have a fitted effect of over 50% in size
Summary of the method: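 Viability was determined by ATP-based luminescence (CellTiter-Glo) in PR-UAS-bla HEK293T cells cultured in 2% charcoal-stripped serum and incubated 16 hr with compounds under R5020 stimulation.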

[15] = qHTS assay to identify small molecule antagonists of the TGF-beta/Smad signaling pathway - cell viability counter screen (AID 1346824); note: nearly all actives have a fitted effect of over 50% in size
Summary of the method: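 SBE-bla HEK 293T cells were plated overnight at 37 C, then given compounds in DMSO plus TGF-beta1 (added as 0.25 ng/mL solution) for 5 hr. After the bla read, CellTiter-Glo was added to the same wells and luminescence read after 30 min at room temperature.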

[16] = biological target: Nuclear receptor subfamily 1 group I member 2 (Rattus norvegicus) (UniProt Q9R1A7); experiment: Rat pregnane X receptor (rPXR) activation by small molecules, qHTS assay (AID 1346983); settings: rPXR luciferase reporter cells, One-Glo luminescence, 24 h; hits give high values; note: nearly all actives have a fitted effect of over 20% in size
Summary of the method: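 Cell-based rPXR luciferase reporter assay, 2,000 cells per well, rested 5hr at 37 C before compound addition in DMSO, then 24 hr at 37 C. One-Glo reagent was added and luminescence read after 30 min at room temperature.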

[17] = biological target: Nuclear receptor subfamily 1 group I member 2 (Homo sapiens) (UniProt O75469); experiment: CYP3A4 induction through human pregnane X receptor (PXR) by small molecules, qHTS assay (AID 1346984); note: nearly all actives have a fitted effect of over 40% in size
Summary of the method: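 HepG2-derived DPX-2 line carrying PXR plus a CYP3A4-promoter luciferase reporter; cells plated 5 hr, compound-exposed 24 hr at 37C. CYP3A4 activity probed with 3uM (final) Luciferin-IPA for 3hr, then luciferase read after One-Glo.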

[18] = biological target: Nuclear receptor subfamily 1 group I member 2 (Homo sapiens) (UniProt O75469); experiment: Human pregnane X receptor (PXR) activation by small molecules, qHTS assay (AID 1346985); note: nearly all actives have a fitted effect of over 40% in size; note: potency is the fitted concentration of half-maximal effect
Summary of the method: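 DPX-2 cells (HepG2 co-transfected with a PXR response element and a CYP3A4-promoter luciferase construct) were seeded at 2,000 per well, rested 5 hr at 37C, then exposed to DMSO-dissolved compounds for 24 hr. Activation was read as luciferase luminescence.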

[19] = biological target: Thyrotropin-releasing hormone receptor (Homo sapiens) (UniProt P34981); experiment: qHTS assay to identify small molecule antagonists of the thyrotropin-releasing hormone receptor (TRHR) signaling pathway (AID 1346877; active = well fitted inhibition curve with a large enough effect in the repeat runs, not every such curve was filed as active; note: series mostly up to about 51 µM)
Summary of the method: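 HEK293/TRHR cells, 18 h, 37 °C; Ca2+ dye 2 h; cpd 5 min RT; TRH 1 nM final; fluorescence read 3 min, 1 s intervals; 15 concs, triplicate.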

[20] = biological target: Thyrotropin-releasing hormone receptor (Homo sapiens) (UniProt P34981); experiment: qHTS assay to identify small molecule agonists of the thyrotropin-releasing hormone receptor (TRHR) signaling pathway (AID 1346891; calls by dose curve;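 note: HEK293 cells expressing TRHR with calcium dye readout; series mostly up to about 58 µM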)
Summary of the method: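 Kinetic fluorescence (3 min, 1 s intervals) reported intracellular calcium after compound transfer onto TRHR-Hek293 cells pre-loaded with dye for 2 h at 37 °C.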
% is set by controls: 0 for no effect and ±100 for the full control effect.

Chain of Progesterone receptor (Homo sapiens) (P06401 whole entry, looked up): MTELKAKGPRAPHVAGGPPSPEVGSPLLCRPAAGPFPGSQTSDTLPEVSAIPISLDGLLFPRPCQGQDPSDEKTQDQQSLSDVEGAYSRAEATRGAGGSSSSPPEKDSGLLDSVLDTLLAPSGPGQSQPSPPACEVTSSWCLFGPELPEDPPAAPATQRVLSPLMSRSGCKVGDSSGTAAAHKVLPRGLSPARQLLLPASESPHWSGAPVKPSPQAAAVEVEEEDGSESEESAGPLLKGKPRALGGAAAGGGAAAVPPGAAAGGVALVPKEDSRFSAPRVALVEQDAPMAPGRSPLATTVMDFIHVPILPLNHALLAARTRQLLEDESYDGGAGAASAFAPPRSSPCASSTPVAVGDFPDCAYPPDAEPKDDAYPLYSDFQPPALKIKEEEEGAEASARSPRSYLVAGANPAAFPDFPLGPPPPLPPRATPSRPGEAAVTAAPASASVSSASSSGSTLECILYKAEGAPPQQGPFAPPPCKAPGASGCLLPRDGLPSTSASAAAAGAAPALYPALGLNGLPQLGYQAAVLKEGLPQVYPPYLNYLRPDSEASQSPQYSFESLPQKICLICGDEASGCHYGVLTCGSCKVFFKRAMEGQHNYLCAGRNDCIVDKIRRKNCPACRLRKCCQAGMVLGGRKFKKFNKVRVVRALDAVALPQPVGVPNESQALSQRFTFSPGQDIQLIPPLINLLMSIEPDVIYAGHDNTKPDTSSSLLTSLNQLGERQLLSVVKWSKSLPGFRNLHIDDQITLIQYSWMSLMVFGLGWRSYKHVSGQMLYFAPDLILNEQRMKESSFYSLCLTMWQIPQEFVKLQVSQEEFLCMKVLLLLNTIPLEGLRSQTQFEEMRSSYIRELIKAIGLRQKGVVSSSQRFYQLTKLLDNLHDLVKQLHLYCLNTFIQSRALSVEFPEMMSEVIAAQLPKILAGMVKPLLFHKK
Chain of Thyrotropin receptor (Homo sapiens) (P16473 whole entry, looked up): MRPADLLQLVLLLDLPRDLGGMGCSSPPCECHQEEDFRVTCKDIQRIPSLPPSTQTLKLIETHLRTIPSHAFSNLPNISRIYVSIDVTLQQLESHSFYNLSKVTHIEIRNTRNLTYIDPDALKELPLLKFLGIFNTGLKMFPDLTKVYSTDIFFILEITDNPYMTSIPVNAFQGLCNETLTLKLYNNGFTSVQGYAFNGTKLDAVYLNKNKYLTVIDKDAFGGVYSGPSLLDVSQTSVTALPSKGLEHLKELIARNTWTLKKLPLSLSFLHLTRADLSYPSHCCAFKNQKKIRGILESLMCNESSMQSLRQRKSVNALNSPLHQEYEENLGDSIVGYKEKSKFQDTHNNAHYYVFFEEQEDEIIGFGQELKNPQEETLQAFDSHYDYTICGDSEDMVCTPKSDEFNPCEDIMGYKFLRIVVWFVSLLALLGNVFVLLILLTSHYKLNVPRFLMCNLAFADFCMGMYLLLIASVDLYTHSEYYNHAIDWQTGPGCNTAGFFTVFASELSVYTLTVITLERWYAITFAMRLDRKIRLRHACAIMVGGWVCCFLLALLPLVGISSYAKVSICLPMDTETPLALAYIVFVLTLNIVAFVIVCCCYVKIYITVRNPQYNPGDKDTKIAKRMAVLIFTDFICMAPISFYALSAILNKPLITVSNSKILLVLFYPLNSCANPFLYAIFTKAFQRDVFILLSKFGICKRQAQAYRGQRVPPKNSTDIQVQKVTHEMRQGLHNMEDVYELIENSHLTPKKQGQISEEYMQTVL
Chain of Nuclear receptor subfamily 1 group I member 2 (Homo sapiens) (O75469 whole entry, looked up): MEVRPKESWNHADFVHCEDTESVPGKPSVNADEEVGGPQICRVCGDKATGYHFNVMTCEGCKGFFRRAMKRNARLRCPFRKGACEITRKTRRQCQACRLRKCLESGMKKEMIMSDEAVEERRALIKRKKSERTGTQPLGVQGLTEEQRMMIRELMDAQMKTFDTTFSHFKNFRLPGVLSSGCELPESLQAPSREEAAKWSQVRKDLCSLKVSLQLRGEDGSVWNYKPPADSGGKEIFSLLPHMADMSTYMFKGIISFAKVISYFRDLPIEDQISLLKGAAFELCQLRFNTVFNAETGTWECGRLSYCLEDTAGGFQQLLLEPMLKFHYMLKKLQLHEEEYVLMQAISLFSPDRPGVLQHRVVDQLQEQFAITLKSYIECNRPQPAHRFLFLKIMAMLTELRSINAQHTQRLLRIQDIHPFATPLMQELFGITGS
Chain of Thyrotropin-releasing hormone receptor (Homo sapiens) (P34981 whole entry, looked up): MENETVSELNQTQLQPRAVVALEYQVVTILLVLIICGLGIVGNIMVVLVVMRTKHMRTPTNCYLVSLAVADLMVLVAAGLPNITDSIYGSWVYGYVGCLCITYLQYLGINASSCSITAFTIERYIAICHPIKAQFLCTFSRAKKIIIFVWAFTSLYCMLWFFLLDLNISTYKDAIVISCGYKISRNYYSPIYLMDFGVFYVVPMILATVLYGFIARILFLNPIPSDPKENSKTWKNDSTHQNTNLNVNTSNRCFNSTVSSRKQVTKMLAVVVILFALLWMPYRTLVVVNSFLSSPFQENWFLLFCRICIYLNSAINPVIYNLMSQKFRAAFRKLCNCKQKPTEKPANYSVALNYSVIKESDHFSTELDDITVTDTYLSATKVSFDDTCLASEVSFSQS
Chain of Nuclear receptor subfamily 1 group I member 2 (Rattus norvegicus) (Q9R1A7 whole entry, looked up): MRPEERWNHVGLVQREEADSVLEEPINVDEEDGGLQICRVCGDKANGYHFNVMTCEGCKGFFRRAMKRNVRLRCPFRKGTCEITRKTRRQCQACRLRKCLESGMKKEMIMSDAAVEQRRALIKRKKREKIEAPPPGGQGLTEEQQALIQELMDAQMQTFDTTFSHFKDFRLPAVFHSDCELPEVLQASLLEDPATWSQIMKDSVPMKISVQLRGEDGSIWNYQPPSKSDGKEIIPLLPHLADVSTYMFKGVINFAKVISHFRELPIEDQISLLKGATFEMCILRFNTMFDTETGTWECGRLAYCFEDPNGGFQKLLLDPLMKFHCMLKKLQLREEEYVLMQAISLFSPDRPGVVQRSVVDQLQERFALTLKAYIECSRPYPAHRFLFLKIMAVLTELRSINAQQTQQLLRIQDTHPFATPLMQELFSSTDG

C1CN(CCOCCN2CCOCC2)CCO1
inactive: Potency [1] | Potency [2] | Potency [3] | Potency [4] | Potency [5] | outcome [6] | outcome [7] | Potency [8] | Potency [9] | Potency [10] | outcome [11] | Potency [12] | Potency [13]

C[C@](N)(Cc1ccc(O)cc1)C(=O)O
inactive: activity change, negative = inhibition [1] 1.98% [at 8.39 µM] | activity change, negative = cytotoxicity [2] 3.17% [at 8.39 µM] | activation [3] -0.125% [at 8.39 µM] | activity change, negative = cytotoxicity [14] 2.75% [at 8.39 µM] | activity change, negative = cytotoxicity [5] 2.57% [at 8.39 µM] | viability change, negative = cytotoxic [15] 15.7% [at 6.97 µM] | activity change, negative = cytotoxicity [6] 0.568% [at 6.97 µM] | activation [7] 2.67% [at 6.97 µM] | activity change, negative = cytotoxicity [8] -1.21% [at 8.39 µM] | caspase activation [9] -1.17% [at 8.39 µM] | activity change, negative = cytotoxicity [10] -0.609% [at 8.39 µM] | caspase-3/7 activation [11] 0.841% [at 8.39 µM] | activity change, negative = cytotoxicity [12] -1.6% [at 8.39 µM] | activation [13] -9.59% [at 8.39 µM] | max activation [16] 0.627% | Potency [17] | Potency [18]

OCCOc1ccc(OCCO)cc1
inactive: Potency [1] | Potency [2] | Potency [3] | Potency [14] | Potency [5] | outcome [6] | outcome [7] | Potency [8] | Potency [9] | Potency [10] | Potency [12] | Potency [13]

CC(=O)CC(C)C
inactive: Potency [1] | Potency [2] | Potency [3] | Potency [4] | Potency [5] | outcome [7] | Potency [8] | Potency [9] | Potency [10] | outcome [11] | Potency [12] | Potency [13]

C=C(C)C(=O)OCCCCCCCC(C)C
inactive: Potency [1] | Potency [2] | Potency [3] | Potency [5] | Potency [15] | outcome [6] | outcome [7] | outcome [19] | outcome [20] | Potency [9] | outcome [11]
active: Potency [8] 0.976 µM | Potency [10] 1.09 µM | Potency [12] 1.38 µM | Potency [13] 0.87 µM

COC(=O)[C@@H](N)Cc1ccc(O)c(O)c1
inactive: Potency [1] | Potency [2] | Potency [3] | Potency [14] | Potency [5] | Potency [15] | outcome [6] | outcome [7] | outcome [19] | outcome [20] | Potency [8] | Potency [9] | Potency [10] | outcome [11] | Potency [12] | Potency [13] | max activation [16] -6.8% | Potency [17] | Potency [18]

COc1cc(C(=O)N2CCCCCCC2)cc(OC)c1OC
inactive: Potency [1] | Potency [2] | Potency [3] | Potency [14] | Potency [5] | Potency [15] | outcome [6] | outcome [7] | outcome [20] | Potency [8] | Potency [9] | Potency [10] | outcome [11] | Potency [12] | max activation [16] -0.931%
active: Potency [18] 15.8 µM

Oc1ccc(C2CNCCc3c2cc(O)c(O)c3Cl)cc1 (stereo not drawn)
inactive: Potency [1] | Potency [2] | Potency [3] | Potency [14] | Potency [5] | Potency [15] | outcome [6] | outcome [7] | Potency [8] | Potency [9] | Potency [10] | outcome [11] | Potency [12] | Potency [13]
